# Where “and” joins values, the source holds several entries; their conditions need not be identical. Equal values may be shown once. Records with an inconclusive call do not appear. Calls of active or inactive are those of the source. The calls were made as follows: active = hit-call score of the fitted dose curve at least 0.9, where 1 is the maximum; inconclusive = response in the unintended direction; inactive = score below 0.9.
# What was measured:
# [1] = target: rat Catechol-O-Methyl Transferase (COMT), Comt (gene 24267) (UniProt P22734); assay: NVS_ENZ_rCOMT: NovaScreen (NVS) Enzymatic Assay for rat Catechol-O-Methyl Transferase (COMT) (AID 2283235)
# How it was run: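 Rat dorsal striatum extract served as COMT source; product quantified by HPLC/spectrophotometry, read at 0 h after dosing. Primary single-concentration screen at 25 uM, followed by concentration series to a 50 uM maximum.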
# [2] = tested on: bovine Angiotensin II Receptor Type 2 (AT2), gene 407157; assay: NVS_GPCR_bAT2: NovaScreen (NVS) G Protein-Coupled Receptor Assay for bovine Angiotensin II Receptor Type 2 (AT2) (AID 2283240)
# How it was run: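 Radioligand displacement on bovine cerebellar membranes, 1 hour incubation, filter-based scintillation counting; loss of signal vs DMSO. Duplicate single-point screen at 25 uM, then concentration-response to 50 uM maximum.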
# [3] = NVS_GPCR_bNPY_NonSelective: NovaScreen (NVS) G Protein-Coupled Receptor Assay for bovine Neuropeptide Y (NPY) Receptor, Non-selective Binding (AID 2283245)
# How it was run: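 Displacement of radioligand from bovine hippocampal membrane receptors, read by filtration and scintillation counting after 1 hour. Concentration-response to a top of 50 uM followed a 25 uM duplicate primary screen. Loss of signal versus DMSO.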
# [4] = target: human Serotonin, 5-Hydroxytryptamine Receptor 2A (5HT2A), HTR2A (gene 3356) (UniProt P28223); assay: NVS_GPCR_h5HT2A: NovaScreen (NVS) G Protein-Coupled Receptor Assay for human Serotonin, 5-Hydroxytryptamine Receptor 2A (5HT2A) (AID 2283249)
# How it was run: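 Radioligand displacement on human cortex tissue extract, counted by filtration and scintillation 1.5 h post-dosing. Initial single-concentration screen at 25 uM in duplicate, concentration series in follow-up; DMSO as baseline.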
# [5] = target: bovine Dopamine Receptor (DR), Non-selective Binding, DRD1 (gene 281125) (UniProt Q95136); assay: NVS_GPCR_bDR_NonSelective: NovaScreen (NVS) G Protein-Coupled Receptor Assay for bovine Dopamine Receptor (DR), Non-selective Binding (AID 2283241)
# How it was run: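 Filter-based radioligand binding with bovine striatal membrane, incubated 1 h; DMSO as negative baseline. Initial duplicate single-point test at 25 uM preceded concentration series for actives.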
# [6] = tested on: guinea pig Leukotriene B4 Receptor (LTB4), gene 100379538; assay: NVS_GPCR_gLTB4: NovaScreen (NVS) G Protein-Coupled Receptor Assay for guinea pig Leukotriene B4 Receptor (LTB4) (AID 2283247)
# How it was run: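 Membranes from guinea pig spleen incubated 2 h with radioligand and compound; bound counts measured by filtration and scintillation. Screened first at 25 uM in duplicate, then actives titrated to a 50 uM top concentration relative to DMSO.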
# [7] = target: Adenosine receptor A1 (Bos taurus) (UniProt P28190); assay: NVS_GPCR_bAdoR_NonSelective: NovaScreen (NVS) G Protein-Coupled Receptor Assay for bovine Adenosine Receptor (AdoR), Non-selective Binding (AID 2283244)
# How it was run: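 Cell-free binding with membranes from bovine striatum: radioligand displaced by test chemical, read after 1 h by filtration and scintillation. Single-point 25 uM duplicate primary, 50 uM top concentration in follow-up curves, DMSO baseline.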
# [8] = target: guinea pig Leukotriene D4 Receptor (LTD4), CYSLTR1 (gene 100135514) (UniProt Q2NNR5); assay: NVS_GPCR_gLTD4: NovaScreen (NVS) G Protein-Coupled Receptor Assay for guinea pig Leukotriene D4 Receptor (LTD4) (AID 2283248)
# How it was run: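 Guinea pig lung membrane preparation; bound radioligand measured by filter scintillation after 1 h, loss of signal versus DMSO marking displacement. Compounds tested at 25 uM in duplicate, hits retested to max 50 uM.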
# [9] = tested on: bovine Histamine 1 Receptor (H1), gene 281231; assay: NVS_GPCR_bH1: NovaScreen (NVS) G Protein-Coupled Receptor Assay for bovine Histamine 1 Receptor (H1) (AID 2283246)
# How it was run: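 Hits from a 25 uM duplicate primary screen were retested in concentration series (top 50 uM); binding measured as scintillation-counted displacement of radioligand from bovine cerebellar membranes after 1 h, normalised to DMSO.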
# [10] = target: human Adenosine A1 Receptor (AdoRA1), ADORA1 (gene 134) (UniProt P30542); assay: NVS_GPCR_hAdoRA1: NovaScreen (NVS) G Protein-Coupled Receptor Assay for human Adenosine A1 Receptor (AdoRA1) (AID 2283254)
# How it was run: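 Radioligand competition binding on human cortical membranes, 1 h after compound addition; bound radioactivity read by filtration and scintillation counting. Loss of signal versus DMSO baseline scored as displacement; primary screen duplicate at 25 uM, actives retested in concentration series.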
# [11] = target: human Serotonin, 5-Hydroxytryptamine Receptor 5A (5HT5A), HTR5A (gene 3361) (UniProt P47898); assay: NVS_GPCR_h5HT5A: NovaScreen (NVS) G Protein-Coupled Receptor Assay for human Serotonin, 5-Hydroxytryptamine Receptor 5A (5HT5A) (AID 2283251)
# How it was run: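 Membranes from HEK293 cells, radioligand binding read by filtration and scintillation after 1 h. Single-concentration duplicate testing at 25 uM, then concentration-response for actives; positive-direction fitting relative to DMSO.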
# [12] = tested on: guinea pig Muscarinic, Peripheral (Mperiperal) Receptor, Non-selective Binding, gene 100379235; assay: NVS_GPCR_gMPeripheral_NonSelective: NovaScreen (NVS) G Protein-Coupled Receptor Assay for guinea pig Muscarinic, Peripheral (Mperiperal) Receptor, Non-selective Binding (AID 2283250)
# How it was run: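 Screened in duplicate at 25 uM, hits retested in concentration series to 50 uM max, using bladder membrane radioligand displacement from guinea pig. Filtration and scintillation counting 1 h post-dose, fitted relative to DMSO.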
# [13] = tested on: rat Monoamine Oxidase, MAO-A, Central (MAOAC), gene 29253; assay: NVS_ENZ_rMAOAC: NovaScreen (NVS) Enzymatic Assay for rat Monoamine Oxidase, MAO-A, Central (MAOAC) (AID 2283243);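 also: potency refers to inhibition seen as signal drop below DMSO baseline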
# How it was run: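 Enzyme from rat brain, cell-free radiodetection format. Counts taken at 1.5 h; activity fitted against DMSO baseline, loss of signal marking inhibition. Confirmatory concentration series followed the 25 uM duplicate screen.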
# [14] = target: human Serotonin, 5-Hydroxytryptamine Receptor 6 (5HT6), HTR6 (gene 3362) (UniProt P50406); assay: NVS_GPCR_h5HT6: NovaScreen (NVS) G Protein-Coupled Receptor Assay for human Serotonin, 5-Hydroxytryptamine Receptor 6 (5HT6) (AID 2283253)
# How it was run: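 Filter scintillation counting of radioligand displacement from HEK293-expressed 5HT6, 1 hour post-dose, with loss of signal relative to DMSO. Single 25 uM duplicates first, with concentration series for confirmation.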
# [15] = target: guinea pig Opioid, Kappa 1 Receptor (OpiateK), OPRK1 (gene 100135587) (UniProt P41144); assay: NVS_GPCR_gOpiateK: NovaScreen (NVS) G Protein-Coupled Receptor Assay for guinea pig Opioid, Kappa 1 Receptor (OpiateK) (AID 2283252);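 also: radioligand displacement from kappa opioid receptor in guinea pig cerebellar membranes; active means reduced radioligand binding relative to DMSO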
# How it was run: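 Radioligand competition binding using guinea pig cerebellum membrane fraction; 2 h exposure; filter radiodetection. Single concentration 25 uM (duplicate), follow-up concentration-response for actives.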
# [16] = target: rat Monoamine Oxidase, MAO-B, Peripheral (MAOBP), Maob (gene 25750) (UniProt P19643); assay: NVS_ENZ_rMAOBP: NovaScreen (NVS) Enzymatic Assay for rat Monoamine Oxidase, MAO-B, Peripheral (MAOBP) (AID 2283242)
# Sequence of rat Monoamine Oxidase, MAO-B, Peripheral (MAOBP), Maob (gene 25750) (P19643 whole entry, looked up): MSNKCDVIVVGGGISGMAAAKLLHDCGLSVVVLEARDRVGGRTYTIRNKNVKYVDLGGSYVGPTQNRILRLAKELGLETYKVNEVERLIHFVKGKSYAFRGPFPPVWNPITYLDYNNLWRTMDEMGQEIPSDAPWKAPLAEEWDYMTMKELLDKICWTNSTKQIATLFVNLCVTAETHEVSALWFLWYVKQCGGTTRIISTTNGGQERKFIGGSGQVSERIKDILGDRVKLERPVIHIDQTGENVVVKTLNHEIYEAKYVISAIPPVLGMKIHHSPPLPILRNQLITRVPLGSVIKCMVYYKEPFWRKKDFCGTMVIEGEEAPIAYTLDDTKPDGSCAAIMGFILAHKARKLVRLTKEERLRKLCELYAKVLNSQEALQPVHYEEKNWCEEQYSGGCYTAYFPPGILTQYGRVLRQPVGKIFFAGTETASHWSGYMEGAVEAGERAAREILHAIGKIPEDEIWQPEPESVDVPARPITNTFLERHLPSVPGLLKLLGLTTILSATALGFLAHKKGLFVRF
# Sequence of guinea pig Opioid, Kappa 1 Receptor (OpiateK), OPRK1 (gene 100135587) (P41144 whole entry, looked up): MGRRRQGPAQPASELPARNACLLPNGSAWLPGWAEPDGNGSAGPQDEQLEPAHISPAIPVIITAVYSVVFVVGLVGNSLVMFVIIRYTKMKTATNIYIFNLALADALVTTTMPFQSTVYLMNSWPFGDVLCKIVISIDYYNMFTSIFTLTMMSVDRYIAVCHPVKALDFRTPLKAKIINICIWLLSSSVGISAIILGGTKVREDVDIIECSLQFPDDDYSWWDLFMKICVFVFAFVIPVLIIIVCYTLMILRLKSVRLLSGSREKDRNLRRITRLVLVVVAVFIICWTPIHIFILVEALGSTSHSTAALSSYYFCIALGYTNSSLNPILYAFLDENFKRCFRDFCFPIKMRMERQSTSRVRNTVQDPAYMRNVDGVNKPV
# Sequence of human Adenosine A1 Receptor (AdoRA1), ADORA1 (gene 134) (P30542 whole entry, looked up): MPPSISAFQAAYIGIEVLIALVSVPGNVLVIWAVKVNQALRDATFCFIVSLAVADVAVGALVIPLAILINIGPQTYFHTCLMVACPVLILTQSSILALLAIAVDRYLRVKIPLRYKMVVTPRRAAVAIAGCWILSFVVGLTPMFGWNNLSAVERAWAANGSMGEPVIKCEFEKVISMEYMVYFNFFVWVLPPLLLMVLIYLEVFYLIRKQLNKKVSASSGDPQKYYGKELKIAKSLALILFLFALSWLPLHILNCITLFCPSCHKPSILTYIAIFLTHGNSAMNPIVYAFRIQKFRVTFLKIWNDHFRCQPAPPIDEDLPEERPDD
# Sequence of guinea pig Leukotriene D4 Receptor (LTD4), CYSLTR1 (gene 100135514) (Q2NNR5 whole entry, looked up): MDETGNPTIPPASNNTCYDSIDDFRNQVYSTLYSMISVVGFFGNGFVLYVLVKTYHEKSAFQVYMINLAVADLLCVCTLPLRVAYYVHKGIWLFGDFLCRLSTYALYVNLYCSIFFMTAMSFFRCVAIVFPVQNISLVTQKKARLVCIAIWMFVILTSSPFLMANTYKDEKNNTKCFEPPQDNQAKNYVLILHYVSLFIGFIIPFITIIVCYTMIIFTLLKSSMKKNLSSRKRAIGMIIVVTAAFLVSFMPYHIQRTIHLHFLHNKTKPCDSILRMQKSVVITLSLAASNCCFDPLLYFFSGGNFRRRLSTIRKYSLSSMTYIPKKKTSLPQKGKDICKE
# Sequence of human Serotonin, 5-Hydroxytryptamine Receptor 5A (5HT5A), HTR5A (gene 3361) (P47898 whole entry, looked up): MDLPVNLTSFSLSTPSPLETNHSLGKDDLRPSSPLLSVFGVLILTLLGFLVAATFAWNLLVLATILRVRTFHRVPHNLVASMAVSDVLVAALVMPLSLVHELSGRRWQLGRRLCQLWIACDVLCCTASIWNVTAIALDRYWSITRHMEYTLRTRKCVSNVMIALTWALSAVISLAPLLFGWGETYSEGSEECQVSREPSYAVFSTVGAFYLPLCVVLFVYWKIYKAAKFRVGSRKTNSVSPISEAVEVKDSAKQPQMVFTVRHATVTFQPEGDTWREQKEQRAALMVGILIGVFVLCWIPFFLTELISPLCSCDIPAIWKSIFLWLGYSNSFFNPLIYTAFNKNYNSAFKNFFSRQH
# Sequence of Adenosine receptor A1 (Bos taurus) (P28190 whole entry, looked up): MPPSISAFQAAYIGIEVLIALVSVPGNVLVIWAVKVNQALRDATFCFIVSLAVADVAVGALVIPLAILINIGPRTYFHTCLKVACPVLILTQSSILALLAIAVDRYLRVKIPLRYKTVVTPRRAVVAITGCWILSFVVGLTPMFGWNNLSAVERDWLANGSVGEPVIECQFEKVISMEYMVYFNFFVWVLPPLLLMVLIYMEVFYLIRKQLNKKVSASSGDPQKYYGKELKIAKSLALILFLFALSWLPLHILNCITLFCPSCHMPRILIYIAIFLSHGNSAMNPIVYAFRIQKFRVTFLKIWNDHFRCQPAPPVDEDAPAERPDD
# Sequence of human Serotonin, 5-Hydroxytryptamine Receptor 6 (5HT6), HTR6 (gene 3362) (P50406 whole entry, looked up): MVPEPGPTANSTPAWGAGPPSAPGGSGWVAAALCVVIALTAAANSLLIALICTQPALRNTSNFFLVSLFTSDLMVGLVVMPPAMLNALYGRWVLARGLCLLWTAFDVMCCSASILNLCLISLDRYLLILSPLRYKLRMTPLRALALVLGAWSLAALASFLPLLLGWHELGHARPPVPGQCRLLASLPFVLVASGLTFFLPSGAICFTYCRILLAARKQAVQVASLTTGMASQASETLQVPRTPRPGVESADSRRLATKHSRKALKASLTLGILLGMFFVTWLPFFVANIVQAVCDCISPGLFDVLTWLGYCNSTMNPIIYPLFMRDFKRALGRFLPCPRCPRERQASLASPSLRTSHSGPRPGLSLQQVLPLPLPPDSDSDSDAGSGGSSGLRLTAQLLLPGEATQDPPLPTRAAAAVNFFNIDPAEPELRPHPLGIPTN
# Sequence of bovine Dopamine Receptor (DR), Non-selective Binding, DRD1 (gene 281125) (Q95136 whole entry, looked up): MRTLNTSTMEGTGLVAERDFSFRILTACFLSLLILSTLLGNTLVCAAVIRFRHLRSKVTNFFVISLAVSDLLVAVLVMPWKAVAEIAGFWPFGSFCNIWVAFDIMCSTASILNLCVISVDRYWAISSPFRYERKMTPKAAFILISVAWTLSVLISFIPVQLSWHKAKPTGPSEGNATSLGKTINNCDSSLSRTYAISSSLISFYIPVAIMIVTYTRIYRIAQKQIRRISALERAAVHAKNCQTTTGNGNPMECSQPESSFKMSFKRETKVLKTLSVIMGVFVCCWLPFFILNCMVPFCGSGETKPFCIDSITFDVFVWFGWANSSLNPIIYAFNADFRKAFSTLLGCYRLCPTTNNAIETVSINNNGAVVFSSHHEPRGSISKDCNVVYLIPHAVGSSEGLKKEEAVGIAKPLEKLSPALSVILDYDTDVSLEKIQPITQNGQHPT
# Sequence of rat Catechol-O-Methyl Transferase (COMT), Comt (gene 24267) (P22734 whole entry, looked up): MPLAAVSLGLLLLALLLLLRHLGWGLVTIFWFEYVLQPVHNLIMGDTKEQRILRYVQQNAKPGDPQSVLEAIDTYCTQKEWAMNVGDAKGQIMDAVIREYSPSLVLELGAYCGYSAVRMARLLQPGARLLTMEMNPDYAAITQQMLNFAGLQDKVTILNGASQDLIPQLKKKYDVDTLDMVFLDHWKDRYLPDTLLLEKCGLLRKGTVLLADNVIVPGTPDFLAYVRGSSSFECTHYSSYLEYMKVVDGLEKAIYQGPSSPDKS
# Sequence of human Serotonin, 5-Hydroxytryptamine Receptor 2A (5HT2A), HTR2A (gene 3356) (P28223 whole entry, looked up): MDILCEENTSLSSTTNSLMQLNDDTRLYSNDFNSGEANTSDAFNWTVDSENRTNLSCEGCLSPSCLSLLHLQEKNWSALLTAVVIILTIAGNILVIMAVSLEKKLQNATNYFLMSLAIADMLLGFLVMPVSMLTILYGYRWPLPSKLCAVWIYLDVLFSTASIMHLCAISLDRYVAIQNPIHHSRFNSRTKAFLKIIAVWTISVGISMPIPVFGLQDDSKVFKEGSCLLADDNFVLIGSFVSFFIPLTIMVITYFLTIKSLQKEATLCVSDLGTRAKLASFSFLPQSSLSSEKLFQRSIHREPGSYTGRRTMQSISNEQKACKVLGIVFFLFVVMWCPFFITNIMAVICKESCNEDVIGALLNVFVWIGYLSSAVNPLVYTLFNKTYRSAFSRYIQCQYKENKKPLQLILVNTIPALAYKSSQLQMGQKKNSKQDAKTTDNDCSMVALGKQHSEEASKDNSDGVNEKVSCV
structure (smiles),measurement,setting,value
CN(C)[C@@H]1C(=O)C(C(N)=O)=C(O)[C@@]2(O)C(=O)C3=C(O)c4c(O)cccc4[C@@](C)(O)[C@H]3[C@H](O)[C@@H]12,AC50,[1],3.33 µM (active) and 1.72 µM (active)
CON=C(C(=O)OC)c1ccccc1CON=C(C)c1cccc(C(F)(F)F)c1,outcome,[2],inactive
CC[C@H](C)[C@H]1O[C@]2(C=C[C@@H]1C)C[C@@H]1C[C@@H](C/C=C(\C)[C@@H](O[C@H]3C[C@H](OC)[C@@H](O[C@H]4C[C@H](OC)[C@@H](NC)[C@H](C)O4)[C@H](C)O3)[C@@H](C)/C=C/C=C3\CO[C@@H]4[C@H](O)C(C)=C[C@@H](C(=O)O1)[C@]34O)O2,outcome,[2],inactive
same,AC50,[3],20.6 µM (active)
same,AC50,[4],26.9 µM (active)
CCCCOC(=O)c1ccccc1C(=O)O,outcome,[5],inactive
CCOP(=S)(OCC)Oc1ccc([N+](=O)[O-])cc1,outcome,[5],inactive
same,AC50,[6],7.9 µM (active)
COP(=O)(OC)OC(Br)C(Cl)(Cl)Br (stereo not given),AC50,[7],25 µM (active)
same,outcome,[3],inactive
same,AC50,[8],0.00229 µM (active)
CN(C)C(=O)Nc1cccc(C(F)(F)F)c1,outcome,[9],inactive
CSc1nc(NC(C)C)nc(NC(C)C)n1,AC50,[7],5.37 µM (active)
same,AC50,[10],3.54 µM (active)
CC(COc1ccc(Oc2ccccc2)cc1)Oc1ccccn1 (stereo not given),outcome,[11],inactive
O=C(O)c1cc(Oc2ccc(C(F)(F)F)cc2Cl)ccc1[N+](=O)[O-],outcome,[6],inactive
same,outcome,[11],inactive
CC(Oc1cccc(Cl)c1)C(=O)O (stereo not given),outcome,[11],inactive
Cc1cc(C2CC2)nc(Nc2ccccc2)n1,AC50,[7],25 µM (active)
same,outcome,[12],inactive
same,AC50,[10],9.57 µM (active)
CCOP(=O)(SC(C)CC)N1CCSC1=O (stereo not given),outcome,[9],inactive
CC1(C(=O)Nc2ccc(O)c(Cl)c2Cl)CCCCC1,outcome,[13],inactive
C=C(C)[C@H]1Cc2c(ccc3c2O[C@@H]2COc4cc(OC)c(OC)cc4[C@@H]2C3=O)O1,outcome,[11],inactive
same,AC50,[14],1.13 µM (active)
CCOP(=S)(OCC)Oc1cc(C)nc(C(C)C)n1,outcome,[8],inactive
CC(=NC#N)N(C)Cc1ccc(Cl)nc1,AC50,[13],13.3 µM (active)
CCNc1nc(Cl)nc(NC(C)(C)C#N)n1,AC50,[7],13.3 µM (active)
same,AC50,[10],4.08 µM (active)
CCc1cccc(C)c1N(C(=O)CCl)C(C)COC (stereo not given),outcome,[13],inactive
same,AC50,[15],16.2 µM (active)
CNC(=O)Oc1cccc2c1OC(C)(C)O2,outcome,[11],inactive
CC(C)N(C(=O)SCC(Cl)=C(Cl)Cl)C(C)C,outcome,[14],inactive
CCOP(=O)(NC(C)C)Oc1ccc(SC)c(C)c1 (stereo not given),AC50,[15],16.3 µM (active)
CCOC(=O)CC(SP(=O)(OC)OC)C(=O)OCC (stereo not given),outcome,[7],inactive
same,outcome,[12],inactive
same,outcome,[10],inactive
CCOC(=O)COc1cc(-c2nn(C)c(OC(F)F)c2Cl)c(F)cc1Cl,outcome,[12],inactive
CCOP(=S)(OCC)Oc1ccc2c(C)c(Cl)c(=O)oc2c1,outcome,[11],inactive
FC(F)C(F)(F)OCC(Cn1cncn1)c1ccc(Cl)cc1Cl (stereo not given),outcome,[16],inactive
same,outcome,[15],inactive
same,AC50,[10],25 µM (active)
COc1ccc(C(=CC(=O)N2CCOCC2)c2ccc(Cl)cc2)cc1OC,outcome,[15],inactive
same,AC50,[10],14.2 µM (active)
Cc1ccn2nc(S(=O)(=O)Nc3c(F)cccc3F)nc2n1,outcome,[12],inactive
CCCOCC(=Nc1ccc(Cl)cc1C(F)(F)F)n1ccnc1,outcome,[8],inactive
same,outcome,[15],inactive
N#CSCSC#N,AC50,[12],7.4 µM (active)
same,AC50,[15],38.7 µM (active)
C#CCC1=C(C)C(OC(=O)C2C(C=C(C)C)C2(C)C)CC1=O (stereo not given),outcome,[10],inactive

# Source: PubChem BioAssay (EPA / NIEHS)
